Among the data in article PMC7862700, “An all-to-all approach to the identification of sequence-specific readers for epigenetic DNA modifications on cytosine” are binding signal values, retold here.

What all share (assay): DAPPL (digital affinity profiling via proximity ligation, sequencing); 10 mM Tris-HCl pH 7.5, 50 mM NaCl, 1 mM DTT, 4% glycerol, room temperature, 30 min; GST-TFs on glutathione beads, 16-mer random dsDNA library, 0.1% formaldehyde crosslink after washing; high values mean tight binding
What all share (details): protein: recombinant; tags: N-terminal GST; dsDNA, one strand shown

One experiment has as its target T1, ERF (Homo sapiens, UniProt P50548 1-548).
T1 sequence: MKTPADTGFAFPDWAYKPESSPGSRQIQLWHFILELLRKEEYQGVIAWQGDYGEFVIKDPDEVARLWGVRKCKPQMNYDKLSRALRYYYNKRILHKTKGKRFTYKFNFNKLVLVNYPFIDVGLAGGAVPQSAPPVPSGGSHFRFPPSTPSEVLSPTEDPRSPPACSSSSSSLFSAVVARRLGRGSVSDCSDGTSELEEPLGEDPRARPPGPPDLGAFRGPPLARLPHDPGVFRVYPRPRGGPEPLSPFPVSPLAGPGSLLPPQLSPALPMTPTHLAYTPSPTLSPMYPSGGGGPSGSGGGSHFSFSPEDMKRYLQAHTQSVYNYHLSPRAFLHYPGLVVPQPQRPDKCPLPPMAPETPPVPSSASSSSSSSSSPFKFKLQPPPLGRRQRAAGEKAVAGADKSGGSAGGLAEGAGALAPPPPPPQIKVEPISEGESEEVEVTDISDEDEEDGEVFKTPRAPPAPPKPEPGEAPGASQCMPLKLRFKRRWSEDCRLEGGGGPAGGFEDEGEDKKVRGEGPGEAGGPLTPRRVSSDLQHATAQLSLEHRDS
The method, boiled down: (§1)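 Binding signal is each hexamer's read frequency for a factor divided by its frequency in the tag-only sample. The factors were GST-fused human transcription factors from yeast, captured on glutathione beads, DNA-barcoded and pooled with that sample. Pools were incubated with 200 nmole of a random double-stranded 16-mer DNA library in Tris/NaCl/DTT/glycerol buffer at room temperature for 30 min, then washed, crosslinked with 0.1% formaldehyde, proximity-ligated with BsaI/T4 ligase (1 h, 37 °C), PCR-amplified and sequenced on an Illumina NextSeq500.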

The next experiment has as its target T2, ETV3L (Homo sapiens, UniProt Q6ZN32 1-361).
T2 sequence: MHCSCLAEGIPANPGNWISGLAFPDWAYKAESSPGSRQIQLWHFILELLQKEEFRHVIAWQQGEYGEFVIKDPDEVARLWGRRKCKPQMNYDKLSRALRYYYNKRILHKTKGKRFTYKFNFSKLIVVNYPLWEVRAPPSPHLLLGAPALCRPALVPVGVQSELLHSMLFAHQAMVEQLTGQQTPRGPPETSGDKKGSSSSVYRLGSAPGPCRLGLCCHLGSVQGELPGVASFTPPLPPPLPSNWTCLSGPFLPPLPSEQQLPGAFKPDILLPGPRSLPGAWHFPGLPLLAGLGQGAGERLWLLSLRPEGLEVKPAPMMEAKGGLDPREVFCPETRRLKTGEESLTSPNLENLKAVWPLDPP
The gist of the method:
as §1

In another experiment the target is T3, ETS2 (Homo sapiens, UniProt P15036 1-469).
T3 sequence: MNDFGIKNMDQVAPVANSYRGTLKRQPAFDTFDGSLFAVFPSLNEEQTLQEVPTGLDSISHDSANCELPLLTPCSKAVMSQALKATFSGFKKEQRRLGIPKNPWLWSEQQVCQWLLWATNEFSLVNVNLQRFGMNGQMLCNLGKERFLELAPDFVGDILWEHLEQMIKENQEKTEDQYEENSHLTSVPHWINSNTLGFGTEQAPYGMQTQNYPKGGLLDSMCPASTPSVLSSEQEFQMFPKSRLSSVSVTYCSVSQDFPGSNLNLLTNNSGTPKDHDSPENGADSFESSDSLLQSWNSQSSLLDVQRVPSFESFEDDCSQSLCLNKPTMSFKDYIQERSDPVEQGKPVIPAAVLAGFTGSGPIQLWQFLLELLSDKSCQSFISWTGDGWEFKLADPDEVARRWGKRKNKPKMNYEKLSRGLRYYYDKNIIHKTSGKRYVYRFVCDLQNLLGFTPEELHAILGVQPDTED
The gist of the method: as §1

The next experiment concerns the target T4, SPDEF (Homo sapiens, UniProt O95238 1-335).
T4 sequence: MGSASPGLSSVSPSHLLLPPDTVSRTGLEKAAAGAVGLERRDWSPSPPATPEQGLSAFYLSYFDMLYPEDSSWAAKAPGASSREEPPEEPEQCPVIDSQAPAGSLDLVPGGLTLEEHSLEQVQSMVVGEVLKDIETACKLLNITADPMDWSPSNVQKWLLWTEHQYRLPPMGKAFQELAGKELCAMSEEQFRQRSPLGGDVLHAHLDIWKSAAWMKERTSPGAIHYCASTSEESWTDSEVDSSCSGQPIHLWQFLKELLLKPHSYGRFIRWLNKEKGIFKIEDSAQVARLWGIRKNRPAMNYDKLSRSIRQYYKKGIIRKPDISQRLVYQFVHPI
The method, boiled down: as §1

The next experiment deals with T5, ETV7 (Homo sapiens, UniProt Q9Y603 1-341).
T5 sequence: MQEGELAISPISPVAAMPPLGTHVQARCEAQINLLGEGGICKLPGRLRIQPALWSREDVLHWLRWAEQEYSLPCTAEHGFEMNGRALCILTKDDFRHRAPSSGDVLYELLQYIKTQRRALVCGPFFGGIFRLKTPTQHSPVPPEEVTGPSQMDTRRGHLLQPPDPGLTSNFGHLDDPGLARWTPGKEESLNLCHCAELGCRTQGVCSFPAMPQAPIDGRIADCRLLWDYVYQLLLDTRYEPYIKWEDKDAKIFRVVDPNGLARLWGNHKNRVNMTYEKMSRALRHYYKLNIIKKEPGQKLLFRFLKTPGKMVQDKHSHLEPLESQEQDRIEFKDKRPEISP
The method, boiled down:
as §1

The target of a further experiment is T6, ELF5 (Homo sapiens, UniProt Q9UKW6-2 1-255).
T6 sequence: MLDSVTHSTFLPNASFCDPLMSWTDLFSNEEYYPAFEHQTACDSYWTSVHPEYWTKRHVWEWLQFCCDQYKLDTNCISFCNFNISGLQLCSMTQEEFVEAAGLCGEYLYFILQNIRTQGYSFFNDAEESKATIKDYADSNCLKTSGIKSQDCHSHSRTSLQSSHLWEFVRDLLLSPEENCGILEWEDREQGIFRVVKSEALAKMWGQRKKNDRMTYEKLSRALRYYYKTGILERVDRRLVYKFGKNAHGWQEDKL
The gist of the method: as §1

A further experiment deals with T7, ETV3 (Homo sapiens, UniProt P41162-2 1-143).
T7 sequence: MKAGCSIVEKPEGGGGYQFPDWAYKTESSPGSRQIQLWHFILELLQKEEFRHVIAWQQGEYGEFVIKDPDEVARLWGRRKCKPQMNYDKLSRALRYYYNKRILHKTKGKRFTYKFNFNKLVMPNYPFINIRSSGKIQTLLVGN
The gist of the method:
as §1

A further experiment has as its target ETV6 (Homo sapiens, UniProt P41212 1-452). The method, boiled down:
as §1

Chain of ETV6 (P41212 whole entry): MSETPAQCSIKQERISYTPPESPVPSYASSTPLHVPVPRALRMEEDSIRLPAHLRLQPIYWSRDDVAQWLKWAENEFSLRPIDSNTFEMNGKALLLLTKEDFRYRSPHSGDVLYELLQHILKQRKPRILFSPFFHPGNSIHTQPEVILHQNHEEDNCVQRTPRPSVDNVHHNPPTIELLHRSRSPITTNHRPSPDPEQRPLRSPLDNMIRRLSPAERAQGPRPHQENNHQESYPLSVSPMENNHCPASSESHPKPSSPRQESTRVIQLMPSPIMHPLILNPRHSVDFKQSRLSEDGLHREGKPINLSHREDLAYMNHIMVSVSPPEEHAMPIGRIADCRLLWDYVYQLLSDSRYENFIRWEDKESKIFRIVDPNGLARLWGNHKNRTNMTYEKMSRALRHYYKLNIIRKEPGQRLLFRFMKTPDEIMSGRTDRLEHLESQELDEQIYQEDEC

In the case of GGAAAT, the binding signal in the experiment with ERF is 2.42 fold enrichment (6-mer frequency, TF over GST control); with ETV3L, 2.66 fold enrichment (6-mer frequency, TF over GST control); with ETS2 it was 2.75 fold enrichment (6-mer frequency, TF over GST control); in the experiment with SPDEF, 2.56 fold enrichment (6-mer frequency, TF over GST control); with ETV7 it was 2.56 fold enrichment (6-mer frequency, TF over GST control); with ELF5, 3.68 fold enrichment (6-mer frequency, TF over GST control). For the same sequence, the binding signal is 2.88 fold enrichment (6-mer frequency, TF over GST control) in the experiment with ETV3 and 3.32 fold enrichment (6-mer frequency, TF over GST control) with ETV6.

As for TTTTTT, the binding signal with ERF was 1.18 fold enrichment (6-mer frequency, TF over GST control); in the experiment with ETV3L it was 1.18 fold enrichment (6-mer frequency, TF over GST control); with ETS2, 1.09 fold enrichment (6-mer frequency, TF over GST control); in the experiment with SPDEF, 1.22 fold enrichment (6-mer frequency, TF over GST control); in the experiment with ETV7, 1.26 fold enrichment (6-mer frequency, TF over GST control); with ELF5 it was 1.14 fold enrichment (6-mer frequency, TF over GST control). For the same sequence, the binding signal in the experiment with ETV3 is 1.2 fold enrichment (6-mer frequency, TF over GST control); with ETV6, 1.11 fold enrichment (6-mer frequency, TF over GST control).

For the sequence ACGCCC, the binding signal with ERF was 1.24 fold enrichment (6-mer frequency, TF over GST control); with ETV3L, 1.17 fold enrichment (6-mer frequency, TF over GST control); in the experiment with ETS2, 1.12 fold enrichment (6-mer frequency, TF over GST control); with SPDEF, 1.07 fold enrichment (6-mer frequency, TF over GST control); with ETV7, 1.03 fold enrichment (6-mer frequency, TF over GST control); with ELF5, 1.05 fold enrichment (6-mer frequency, TF over GST control). Also, the binding signal in the experiment with ETV3 is 1.15 fold enrichment (6-mer frequency, TF over GST control); with ETV6, 1.13 fold enrichment (6-mer frequency, TF over GST control).

As to TTAAAT, the binding signal with ERF was 1.1 fold enrichment (6-mer frequency, TF over GST control); with ETV3L it was 1.22 fold enrichment (6-mer frequency, TF over GST control); with ETS2, 1.19 fold enrichment (6-mer frequency, TF over GST control); in the experiment with SPDEF, 1.16 fold enrichment (6-mer frequency, TF over GST control); with ETV7, 1.21 fold enrichment (6-mer frequency, TF over GST control); in the experiment with ELF5 it was 1.08 fold enrichment (6-mer frequency, TF over GST control). In addition, the binding signal was 1.15 fold enrichment (6-mer frequency, TF over GST control) with ETV3 and 1.23 fold enrichment (6-mer frequency, TF over GST control) with ETV6.

With GGATAT, the binding signal with ERF is 1.62 fold enrichment (6-mer frequency, TF over GST control); in the experiment with ETV3L, 1.55 fold enrichment (6-mer frequency, TF over GST control); with ETS2 it was 1.66 fold enrichment (6-mer frequency, TF over GST control); in the experiment with SPDEF, 2.38 fold enrichment (6-mer frequency, TF over GST control); with ETV7 it was 1.48 fold enrichment (6-mer frequency, TF over GST control); with ELF5 it was 1.92 fold enrichment (6-mer frequency, TF over GST control). Moreover, the binding signal was 1.71 fold enrichment (6-mer frequency, TF over GST control) with ETV3 and 1.6 fold enrichment (6-mer frequency, TF over GST control) with ETV6.

For the sequence CTCGTA, the binding signal was 1.23 fold enrichment (6-mer frequency, TF over GST control) in the experiment with ERF; 1.43 fold enrichment (6-mer frequency, TF over GST control) with ETV3L; 1.37 fold enrichment (6-mer frequency, TF over GST control) with ETS2; 1.2 fold enrichment (6-mer frequency, TF over GST control) with SPDEF; 1.11 fold enrichment (6-mer frequency, TF over GST control) in the experiment with ETV7; 1.28 fold enrichment (6-mer frequency, TF over GST control) in the experiment with ELF5. The binding signal with ETV3 was 1.23 fold enrichment (6-mer frequency, TF over GST control); with ETV6 it was 1.2 fold enrichment (6-mer frequency, TF over GST control).

On to ATATGG, for which the binding signal with ERF was 1.16 fold enrichment (6-mer frequency, TF over GST control); in the experiment with ETV3L, 1.3 fold enrichment (6-mer frequency, TF over GST control); with ETS2 it was 1.32 fold enrichment (6-mer frequency, TF over GST control); with SPDEF, 1.3 fold enrichment (6-mer frequency, TF over GST control); with ETV7 it was 1.34 fold enrichment (6-mer frequency, TF over GST control); in the experiment with ELF5 it was 1.27 fold enrichment (6-mer frequency, TF over GST control). Further, the binding signal in the experiment with ETV3 is 1.35 fold enrichment (6-mer frequency, TF over GST control); with ETV6, 1.34 fold enrichment (6-mer frequency, TF over GST control).

In the case of ACTCTA, the binding signal with ERF was 1.56 fold enrichment (6-mer frequency, TF over GST control); with ETV3L, 1.39 fold enrichment (6-mer frequency, TF over GST control); with ETS2, 1.39 fold enrichment (6-mer frequency, TF over GST control); with SPDEF it was 1.38 fold enrichment (6-mer frequency, TF over GST control); with ETV7, 1.34 fold enrichment (6-mer frequency, TF over GST control); with ELF5, 1.41 fold enrichment (6-mer frequency, TF over GST control). Besides, the binding signal is 1.48 fold enrichment (6-mer frequency, TF over GST control) with ETV3 and 1.33 fold enrichment (6-mer frequency, TF over GST control) with ETV6.

TAAACA: the binding signal with ERF is 1.31 fold enrichment (6-mer frequency, TF over GST control); with ETV3L it was 1.25 fold enrichment (6-mer frequency, TF over GST control); in the experiment with ETS2, 1.27 fold enrichment (6-mer frequency, TF over GST control); with SPDEF, 1.27 fold enrichment (6-mer frequency, TF over GST control); with ETV7, 1.24 fold enrichment (6-mer frequency, TF over GST control); with ELF5, 1.22 fold enrichment (6-mer frequency, TF over GST control). Also, the binding signal was 1.25 fold enrichment (6-mer frequency, TF over GST control) with ETV3 and 1.25 fold enrichment (6-mer frequency, TF over GST control) in the experiment with ETV6.
